In all, about 5,500 compounds went through this assay and about 2,000 (36%) were called active. Inconclusive results (about 18%) are left out. Cut-off read from the data, not from the text of the source: active = normalized growth mostly below about 0.91 (no sharp cut-off); inconclusive = no clear call, values can overlap the other calls; inactive = mostly above about 0.92. The list shows a part of the results.
Assay: chemical genetic growth profiling, strain panel (AID 1159580);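 note: tested at 20 µM; growth read once vehicle control cultures reached saturation at 30 °C; 1 = growth at the plate median or of vehicle wells; lower values mean less growth of the strain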
Settings: growth OD

Measured: normalized growth

CN(C)C(=S)SSC(=S)N(C)C
active: S. cerevisiae deletion strains, locus YJR075W, strain HOC1, hits give low values 0.0622 | S. cerevisiae deletion strains, locus YKL009W, strain mrt4, hits give low values 0.657 | S. cerevisiae deletion strains, locus YKL068W, hits give low values 0.055 | S. cerevisiae deletion strains, locus YKL085W, strain MDH1 (second series), hits give low values 0.0509 | S. cerevisiae deletion strains, locus YKL085W, strain MDH1, hits give low values 0.0509 | S. cerevisiae deletion strains, locus YKL160W, strain elf1, hits give low values 0.0619 | S. cerevisiae deletion strains, locus YKL190W, strain CNB1, hits give low values 0.0467 | S. cerevisiae deletion strains, locus YKR001C, strain vps1, hits give low values 0.061 | S. cerevisiae deletion strains, locus YKR026C, strain gcn3, hits give low values 0.0601 | S. cerevisiae deletion strains, locus YKR091W, strain srl3, hits give low values 0.058 | S. cerevisiae deletion strains, locus YLL001W, strain dnm1, hits give low values 0.0595 | S. cerevisiae deletion strains, locus YLL026W, hits give low values 0.0612 | S. cerevisiae deletion strains, locus YLL041C, strain sdh2, hits give low values 0.0559 | S. cerevisiae deletion strains, locus YLR027C, strain aat2, hits give low values 0.0546 | S. cerevisiae deletion strains, locus YLR039C, strain RIC1, hits give low values 0.0839 | S. cerevisiae deletion strains, locus YLR058C, strain SHM2, hits give low values 0.048 | S. cerevisiae deletion strains, locus YLR102C, strain apc9, hits give low values 0.0608 | S. cerevisiae deletion strains, locus YLR113W, strain HOG1, hits give low values 0.126 | S. cerevisiae deletion strains, locus YLR221C, strain rsa3, hits give low values 0.0608 | S. cerevisiae deletion strains, locus YLR258W, strain gsy2, hits give low values 0.0595 | S. cerevisiae deletion strains, locus YLR262C, strain YPT6 (second series), hits give low values 0.0761 | S. cerevisiae deletion strains, locus YLR262C, strain YPT6, hits give low values 0.0956 | S. cerevisiae deletion strains, locus YLR268W, strain sec22, hits give low values 0.0648 | S. cerevisiae deletion strains, locus YLR320W, strain mms22, hits give low values 0.0851 | S. cerevisiae deletion strains, locus YLR330W, strain CHS5, hits give low values 0.0523 | S. cerevisiae deletion strains, locus YLR342W, strain FKS1 (second series), hits give low values 0.0636 | S. cerevisiae deletion strains, locus YLR342W, strain FKS1, hits give low values 0.0632 | S. cerevisiae deletion strains, locus YLR357W, strain rsc2, hits give low values 0.117 | S. cerevisiae deletion strains, locus YLR370C, strain arc18, hits give low values 0.0609 | S. cerevisiae deletion strains, locus YLR371W, strain rom2, hits give low values 0.0607 | S. cerevisiae deletion strains, locus YLR384C, strain iki3, hits give low values 0.0593 | S. cerevisiae deletion strains, locus YLR418C, strain cdc73, hits give low values 0.0915 | S. cerevisiae deletion strains, locus YML016C, strain PPZ1, hits give low values 0.0487 | S. cerevisiae deletion strains, locus YML032C, strain rad52, hits give low values 0.0671 | S. cerevisiae deletion strains, locus YML120C, strain ndi1, hits give low values 0.0572 | S. cerevisiae deletion strains, locus YML124C, strain tub3, hits give low values 0.0583 | S. cerevisiae deletion strains, locus YMR058W, strain fet3, hits give low values 0.0575 | S. cerevisiae deletion strains, locus YMR078C, strain ctf18, hits give low values 0.0701 | S. cerevisiae deletion strains, locus YMR125W, strain sto1, hits give low values 0.0716 | S. cerevisiae deletion strains, locus YMR129W, hits give low values 0.0557 | S. cerevisiae deletion strains, locus YMR205C, strain PFK2, hits give low values 0.0852 | S. cerevisiae deletion strains, locus YMR223W, strain ubp8, hits give low values 0.062 | S. cerevisiae deletion strains, locus YMR231W, strain pep5, hits give low values 0.0656 | S. cerevisiae deletion strains, locus YMR263W, strain SAP30, hits give low values 0.0571 | S. cerevisiae deletion strains, locus YMR307W, strain GAS1, hits give low values 0.108 | S. cerevisiae deletion strains, locus YNL067W, strain RPL9B, hits give low values 0.0475 | S. cerevisiae deletion strains, locus YNL071W, strain lat1, hits give low values 0.0591 | S. cerevisiae deletion strains, locus YNL128W, strain TEP1, hits give low values 0.0618 | S. cerevisiae deletion strains, locus YNL153C, strain GIM3, hits give low values 0.0449 | S. cerevisiae deletion strains, locus YNL183C, strain NPR1, hits give low values -0.000652 | S. cerevisiae deletion strains, locus YNL209W, strain ssb2, hits give low values 0.0584 | S. cerevisiae deletion strains, locus YNL233W, strain BNI4, hits give low values 0.0527 | S. cerevisiae deletion strains, locus YNL248C, strain rpa49, hits give low values 0.0732 | S. cerevisiae deletion strains, locus YNL250W, strain rad50, hits give low values 0.0632 | S. cerevisiae deletion strains, locus YNL271C, strain bni1, hits give low values 0.0624 | S. cerevisiae deletion strains, locus YNL298W, strain CLA4, hits give low values 0.0589 | S. cerevisiae deletion strains, locus YNL307C, strain MCK1, hits give low values 0.0687 | S. cerevisiae deletion strains, locus YNL322C, strain KRE1 (second series), hits give low values 0.0642 | S. cerevisiae deletion strains, locus YNL322C, strain KRE1, hits give low values 0.0479 | S. cerevisiae deletion strains, locus YNR049C, strain mso1, hits give low values 0.0549 | S. cerevisiae deletion strains, locus YNR052C, strain pop2, hits give low values 0.0601 | S. cerevisiae deletion strains, locus YOL006C, strain TOP1, hits give low values 0.0896 | S. cerevisiae deletion strains, locus YOL012C, strain htz1 0.179 | S. cerevisiae deletion strains, locus YOL147C, strain pex11, hits give low values 0.0594 | S. cerevisiae deletion strains, locus YOR001W, strain rrp6, hits give low values 0.0656 | S. cerevisiae deletion strains, locus YOR061W, strain CKA2, hits give low values 0.0451 | S. cerevisiae deletion strains, locus YOR069W, strain VPS5, hits give low values 0.0465 | S. cerevisiae deletion strains, locus YOR070C, strain gyp1, hits give low values 0.0589 | S. cerevisiae deletion strains, locus YOR080W, strain dia2, hits give low values 0.067 | S. cerevisiae deletion strains, locus YOR083W, strain WHI5, hits give low values 0.0647 | S. cerevisiae deletion strains, locus YOR106W, strain vam3, hits give low values 0.061 | S. cerevisiae deletion strains, locus YOR136W, strain idh2, hits give low values 0.0736 | S. cerevisiae deletion strains, locus YOR144C, strain elg1, hits give low values 0.0615 | S. cerevisiae deletion strains, locus YOR184W, strain ser1, hits give low values 0.0681 | S. cerevisiae deletion strains, locus YOR231W, strain MKK1, hits give low values 0.103 | S. cerevisiae deletion strains, locus YOR265W, strain rbl2, hits give low values 0.0567 | S. cerevisiae deletion strains, locus YOR270C, strain vph1, hits give low values 0.0916 | S. cerevisiae deletion strains, locus YOR290C, strain snf2, hits give low values 0.0706 | S. cerevisiae deletion strains, locus YOR316C, strain cot1, hits give low values 0.0552 | S. cerevisiae deletion strains, locus YPL051W, strain arl3, hits give low values 0.0635 | S. cerevisiae deletion strains, locus YPL055C, strain LGE1, hits give low values 0.0716 | S. cerevisiae deletion strains, locus YPL078C, strain atp4, hits give low values 0.0627 | S. cerevisiae deletion strains, locus YPL106C, strain sse1, hits give low values 0.1 | S. cerevisiae deletion strains, locus YPL240C, strain hsp82, hits give low values 0.0673 | S. cerevisiae deletion strains, locus YPL241C, strain CIN2, hits give low values 0.0518 | S. cerevisiae deletion strains, locus YPL256C, strain CLN2, hits give low values 0.125 | S. cerevisiae deletion strains, locus YPR119W, strain clb2, hits give low values 0.0622 | S. cerevisiae deletion strains, locus YPR141C, strain kar3, hits give low values 0.0653 | S. cerevisiae deletion strains, locus YPR163C, strain tif3, hits give low values 0.0696 | S. cerevisiae deletion strains, locus YPR167C, strain met16, hits give low values 0.0614 | S. cerevisiae deletion strains, strain wtn01, hits give low values 0.0602 | S. cerevisiae strains, strain wild type, hits give low values 0.0482

— PubChem BioAssay AID1159580 (chemical genetic matrix, 2015)
